Results published in the supplement of paper PMC9262897, “Low-cost anti-mycobacterial drug discovery using engineered E. coli” (Nature Communications, 2022).
Structures can show the parent of a compound that is named as a salt. ± gives the standard deviation of the averaged measurements.

Experiments:
Experiment in all cases: growth (OD600 after 10 h); higher = more growth (less inhibition)
[1] = test system: E. coli TESEC Alr+ wild-type control; conditions: compound 0.1 mM; raw OD600 reference: median of DMSO wells 0.241, cell-free background 0.041
Description: (§1)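 TESEC Mtb Alr E. coli, or the Alr+ wild-type control, in 384-well plates with Prestwick library compounds at 0.1 mM and 1% DMSO, across arabinose induction levels of 1E3 to 1E7 nM. Growth is read as OD600 after 10 h at 37 °C in triplicate biological replicates.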

[2] = test system: E. coli TESEC Mtb Alr; conditions: compound 0.1 mM
Description: as §1

[3] = test system: E. coli TESEC Mtb Asd; conditions: compound 0.1 mM
Description: (§2)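 TESEC E. coli strains in which the native enzyme is deleted and replaced by arabinose-inducible Mtb Asd, DapB, CysH or TrpD, each grown in its selective medium. Strains were screened against the Prestwick library at 0.1 mM and 1% DMSO in 384-well format at low and high arabinose induction. Growth is read as OD600 after 10 h in triplicate.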

[4] = test system: E. coli TESEC Mtb DapB; conditions: compound 0.1 mM
Description: as §2

[5] = test system: E. coli TESEC Alr+ wild-type control; conditions: compound 0.1 mM; raw OD600 reference: median of DMSO wells 0.49, cell-free background 0.052
Description: (§3)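 TESEC Mtb Alr E. coli (ΔaraC ΔtolC ΔentC Δalr ΔdadX, arabinose-inducible Mtb Alr) or the Alr+ wild-type control strain, grown in defined M9-fructose medium without D-alanine in 96-well plates with Prestwick library compounds at 0.1 mM and 1% DMSO. Low Alr induction is 0.1 µM arabinose and high induction is 10 mM arabinose.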

[6] = test system: E. coli TESEC Mtb Alr; conditions: compound 0.1 mM; remark: listed apart in the source
Description: as §3

[7] = arabinose 1000 nM, raw OD600 reference: median of DMSO wells 0.294, cell-free background 0.041
[8] = arabinose 10000 nM, raw OD600 reference: median of DMSO wells 0.264, cell-free background 0.041
[9] = arabinose 100000 nM, raw OD600 reference: median of DMSO wells 0.201, cell-free background 0.041
[10] = arabinose 1000000 nM, raw OD600 reference: median of DMSO wells 0.193, cell-free background 0.041
[11] = arabinose 10000000 nM, raw OD600 reference: median of DMSO wells 0.146, cell-free background 0.041
[12] = arabinose induction (level): High, raw OD600 reference: median of DMSO wells 0.331, cell-free background 0.041
[13] = arabinose induction (level): Low, raw OD600 reference: median of DMSO wells 0.417, cell-free background 0.041
[14] = arabinose induction (level): High, raw OD600 reference: median of DMSO wells […], cell-free background 0.041
[15] = arabinose induction (level): Low, raw OD600 reference: median of DMSO wells 0.227, cell-free background 0.041
[16] = arabinose 100 nM, raw OD600 reference: median of DMSO wells 0.413, cell-free background 0.052
[17] = arabinose 10000000 nM, raw OD600 reference: median of DMSO wells […], cell-free background 0.052

Structure (SMILES) | growth [1] | growth [2, 7] | growth [2, 8] | growth [2, 9] | growth [2, 10] | growth [2, 11] | growth [3, 12] | growth [3, 13] | growth [4, 14] | growth [4, 15] | growth [5] | growth [6, 16] | growth [6, 17]
Cc1c(C)c2c(c(C)c1O)CCC(C)(COc1ccc(CC3SC(=O)NC3=O)cc1)O2 (stereo unspecified) [Troglitazone] | 0.0771 ± 0.022 | 0.108 ± 0.06 | 0.0436 ± 0.0028 | 0.16 ± 0.011 | 0.0474 ± 0.003 | 0.104 ± 0.016 | 0.0511 ± 0.00036 | 0.0536 ± 0.0033 | 0.08 ± 0.0038 | 0.126 ± 0.04 | 0.445 ± 0.029 | 0.0885 ± 0.025 | 0.0573 ± 0.00085
NC12CC3CC(CC(C3)C1)C2 [Adamantamine fumarate] | 0.253 ± 0.0038 | 0.299 ± 0.0054 | 0.271 ± 0.005 | 0.248 ± 0.034 | 0.209 ± 0.014 | 0.145 ± 0.0061 | 0.353 ± 0.052 | 0.457 ± 0.0081 | 0.2 ± 0.0046 | 0.214 ± 0.0073 | 0.469 ± 0.056 | 0.407 ± 0.0076 | 0.368 ± 0.026
CC(C)(C)NCC(O)c1cc(O)cc(O)c1 (stereo unspecified) [Terbutaline hemisulfate] | 0.251 ± 0.0065 | 0.301 ± 0.0057 | 0.265 ± 0.0072 | 0.238 ± 0.047 | 0.1766 ± 0.0011 | 0.163 ± 0.0049 | 0.293 ± 0.03 | 0.385 ± 0.042 | 0.226 ± 0.004 | 0.221 ± 0.013 | 0.504 ± 0.051 | 0.402 ± 0.0092 | 0.354 ± 0.026
CC1(C)S[C@@H]2[C@H](NC(=O)[C@H](N)c3ccccc3)C(=O)N2[C@H]1C(=O)O [Ampicillin trihydrate] | 0.235 ± 0.0072 | 0.279 ± 0.011 | 0.253 ± 0.013 | 0.189 ± 0.024 | 0.1927 ± 0.0013 | 0.145 ± 0.0022 | 0.388 ± 0.056 | 0.394 ± 0.066 | 0.205 ± 0.013 | 0.256 ± 0.051 | 0.479 ± 0.038 | 0.4271 ± 0.0036 | 0.338 ± 0.0045
Nc1ncn(C2OC(CO)C(O)C2O)c(=O)n1 (stereo unspecified) [Azacytidine-5] | 0.093 ± 0.0029 | 0.106 ± 0.0065 | 0.0449 ± 0.0005 | 0.113 ± 0.0011 | 0.0465 ± 0.00069 | 0.0822 ± 0.0002 | 0.125 ± 0.0088 | 0.192 ± 0.065 | 0.199 ± 0.03 | 0.193 ± 0.027 | 0.4795 ± 0.0037 | 0.385 ± 0.022 | 0.066 ± 0.0049
CCN(CC)C(C)CN1c2ccccc2Sc2ccccc21 (stereo unspecified) [Ethopropazine hydrochloride] | 0.17 ± 0.0058 | 0.214 ± 0.0057 | 0.271 ± 0.016 | 0.172 ± 0.003 | 0.135 ± 0.0087 | 0.174 ± 0.0019 | 0.156 ± 0.031 | 0.289 ± 0.03 | 0.2149 ± 0.0019 | 0.236 ± 0.015 | 0.469 ± 0.026 | 0.413 ± 0.0094 | 0.333 ± 0.014
C#C[C@]1(OC(C)=O)CC[C@H]2[C@@H]3CCC4=CC(=NO)CC[C@@H]4[C@H]3CC[C@@]21CC (mixture of isomers) [Norgestimate] | 0.134 ± 0.0062 | 0.123 ± 0.0052 | 0.0585 ± 0.0036 | 0.136 ± 0.0049 | 0.0563 ± 0.0053 | 0.111 ± 0.0098 | 0.0829 ± 0.015 | 0.0714 ± 0.019 | 0.126 ± 0.0075 | 0.0826 ± 0.025 | 0.185 ± 0.0039 | 0.263 ± 0.013 | 0.0794 ± 0.012
N[C@H]1CONC1=O [(S)-(-)-Cycloserine] | 0.247 ± 0.0025 | 0.0382 ± 0.001 | 0.0389 ± 0.0016 | 0.217 ± 0.0065 | 0.188 ± 0.012 | 0.108 ± 0.0032 | 0.329 ± 0.034 | 0.354 ± 0.038 | 0.211 ± 0.015 | 0.276 ± 0.051 | 0.558 ± 0.063 | 0.045 ± 0.00044 | 0.13 ± 0.0078
COC(=O)C1=C(C)NC(C)=C(C(=O)OCCN(C)Cc2ccccc2)C1c1cccc([N+](=O)[O-])c1 (stereo unspecified) [Nicardipine hydrochloride] | 0.0481 ± 0.0012 | 0.0453 ± 0.0013 | 0.04637 ± 0.00021 | 0.049 ± 0.0015 | 0.045 ± 0.0027 | 0.0566 ± 0.0042 | 0.054 ± 0.0024 | 0.0558 ± 0.0072 | 0.107 ± 0.079 | 0.0547 ± 0.0015 | 0.0588 ± 0.0012 | 0.3938 ± 0.0022 | 0.0545 ± 0.0036
CCN(CC)CCNC(=O)c1cc(S(C)(=O)=O)ccc1OC [Tiapride hydrochloride] | 0.249 ± 0.0035 | 0.295 ± 0.01 | 0.263 ± 0.0064 | 0.213 ± 0.016 | 0.184 ± 0.0024 | 0.149 ± 0.0067 | 0.295 ± 0.057 | 0.422 ± 0.045 | 0.183 ± 0.023 | 0.218 ± 0.035 | 0.481 ± 0.087 | 0.422 ± 0.011 | 0.361 ± 0.013
Cc1cc(/C=C/c2ccc3cc(N(C)C)ccc3[n+]2C)c(C)n1-c1ccccc1 [Pyrvinium pamoate] | 0.0976 ± 0.0031 | 0.0602 ± 0.0021 | 0.0614 ± 0.0072 | 0.0747 ± 0.009 | 0.0511 ± 0.00066 | 0.0872 ± 0.0092 | 0.071 ± 0.00096 | 0.0642 ± 0.0028 | 0.0704 ± 0.0048 | 0.0798 ± 0.011 | 0.141 ± 0.019 | 0.142 ± 0.013 | 0.162 ± 0.025
NC[C@@H]1O[C@H](O[C@H]2[C@@H](O)[C@H](O[C@@H]3[C@@H](O)[C@H](N)C[C@H](N)[C@H]3O[C@H]3O[C@H](CN)[C@@H](O)[C@H](O)[C@H]3N)O[C@@H]2CO)[C@H](N)[C@@H](O)[C@@H]1O [Neomycin sulfate] | 0.249 ± 0.0054 | 0.305 ± 0.009 | 0.287 ± 0.0035 | 0.219 ± 0.015 | 0.19 ± 0.005 | 0.163 ± 0.0028 | 0.271 ± 0.043 | 0.389 ± 0.021 | 0.187 ± 0.018 | 0.245 ± 0.041 | 0.453 ± 0.037 | 0.4232 ± 0.0036 | 0.343 ± 0.013
